Data on 37 molecules can be found in PubChem BioAssay (Tox21).

Results filed as inconclusive are left out. The source made the active and inactive calls. Unless noted, the call rests on the fitted dose curve; in most records, active means well fitted curve in the direction sought with a large enough effect in the repeat runs; inconclusive means weak or mixed curves; inactive means no such curve, though single readings can be large; an effect the other way counts as inactive or inconclusive.

System in one experiment: not listed separately
Put plainly: qHTS assay to identify small molecule antagonists of the retinoid-related orphan receptor gamma (ROR-gamma) signaling pathway - cell viability counter screen (AID 1159520). Further: on the % scale 0 is the no-effect control and ±100 the full control effect; nearly all actives have a fitted effect of over 50% in size. The settings on record: Tet-on RORgamma CHO cells viability, ATP luminescence, 16 h; series mostly up to 92.4 µM. Summed up: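 Cytotoxicity was read from cellular ATP (CellTiter-Glo luminescence) after 16 hr at 37 C with 1 uM doxycycline induction. The inducer was added 2 hr after compound transfer to Tet-on ROR gamma CHO cells.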
Background: In qHTS, concentration-response curves come from the screen itself.
On to `O=C1c2ccccc2C(=O)N1CCl`, for which the outcome was inactive.

For `CC(=O)CCCCn1c(=O)c2c(ncn2C)n(C)c1=O`, the result was inactive.

For the molecule `CCCCOC(=O)c1ccccc1`, the call was inactive.

As to `Brc1ccc(-c2ccccc2)cc1`, the molecule was called inactive.

With `CCOc1cc([N+](=O)[O-])c(OCC)cc1N1CCOCC1`, the call was inactive.

For `O=C(CCNNC(=O)c1ccncc1)NCc1ccccc1`, the outcome was inactive.

With `COc1ccc(-c2cc(=O)c3c(O)cc(O[C@@H]4O[C@H](CO[C@@H]5O[C@@H](C)[C@H](O)[C@@H](O)[C@H]5O)[C@@H](O)[C@H](O)[C@H]4O)cc3o2)cc1O`, the outcome was inactive.

As to `Cc1cccc2nccnc12`, the outcome was inactive.

Regarding `O=C(OCC1(COC(=O)c2cccnc2)CCCC(COC(=O)c2cccnc2)(COC(=O)c2cccnc2)C1O)c1cccnc1`, the outcome was inactive.

As to `OC[C@H](Cc1cccc(O)c1)[C@H](CO)Cc1cccc(O)c1`, the call was inactive.

Take `C=C(C)C(=O)OCCN(CC)CC`: the molecule was called inactive.

Take `COCCc1ccc(OCC2CO2)cc1` (centres undefined): the result was inactive.

In the case of `COC(=O)c1ccccc1C(=O)c1ccc(OCCN2CCCCC2)cc1`, the result was inactive.

In the case of `CC(C)=O`, the result was inactive.

As for `O=C(O)c1cc(Br)c(O)c(Br)c1`, the call was inactive.

Take `CCNC(=O)C1CC(C)CCC1C(C)C` (centres undefined): the molecule was classed as inactive.

`O=C(O)c1cc(Cl)cc([N+](=O)[O-])c1Cl`: the result was inactive.

As for `CC1=C(C(=O)O)N2C(=O)[C@@H](NC(=O)[C@H](N)c3ccc(O)cc3)[C@H]2SC1`, the molecule was called inactive.

Turning to `C[C@H](CCC(=O)O)[C@H]1CC[C@H]2[C@@H]3C(=O)C[C@@H]4CC(=O)CC[C@]4(C)[C@H]3CC(=O)[C@]12C`, the call was inactive.

As to `NC(CO)C(=O)NNCc1ccc(O)c(O)c1O` (centres undefined), the molecule was classed as inactive.

With `COC(=O)[C@@H]1[C@H]2C[C@H]3c4[nH]c5ccccc5c4CCN3C[C@@H]2CC[C@@H]1O`, the call was inactive.

`CCC(C)NC(N)=O` (centres undefined): the result was inactive.

For the molecule `COc1nccnc1NS(=O)(=O)c1ccc(N)cc1`, the outcome was inactive.

For `O=C(NCCN1CCOCC1)c1ccc(Cl)cc1`, the molecule was classed as inactive.

For `Cc1ccccc1OCC(O)CO` (centres undefined), the molecule was classed as inactive.

As to `N[C@@H](CCC(=O)N[C@@H](CS)C(=O)NCC(=O)O)C(=O)O`, the activity, negative = cytotoxicity is 4.19% [at 19 µM] (inactive).

For the molecule `CN(CCOc1ccc(NS(C)(=O)=O)cc1)CCc1ccc(NS(C)(=O)=O)cc1`, the molecule was classed as inactive.

Take `COc1ccc2nc(SCc3ncc(C)c(OC)c3C)[nH]c2c1`: the molecule was classed as inactive.

As to `CCCCCOC(=O)CCC`, the outcome was inactive.

On to `CC(=O)Nc1cccc(C)c1`, for which the outcome was inactive.

For `CC(C)OC(=O)CCCCC(=O)OC(C)C`, the molecule was called inactive.

Consider `COC(=O)CCc1ccc(OCC(O)CNC(C)C)cc1` (centres undefined), for which the call was inactive.

`O=C(CCN1CCN(CCO)CC1)N1c2ccccc2Sc2ccc(C(F)(F)F)cc21`: the result was inactive.

On to `CCOCCOCCOCC`, for which the call was inactive.

On to `N[C@@H](CCC(=O)Nc1ccc([N+](=O)[O-])cc1)C(=O)O`, for which the call was inactive.

`Cc1ccc2ccc(Cl)cc2n1`: the outcome was inactive.

With `NNc1nnc(NN)c2ccccc12`, the result was inactive.

The next experiment has as its target Nuclear receptor ROR-gamma (Homo sapiens) (UniProt P51449). Put plainly: qHTS assay to identify small molecule antagonists of the retinoid-related orphan receptor gamma (ROR-gamma) signaling pathway (AID 1159521;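 further: CHO cells with doxycycline inducible ROR-gamma driving an RORE luciferase reporter; top concentration of the series differs between compounds; on the % scale 0 is the no-effect control and ±100 the full control effect; nearly all actives have a fitted effect of over 50% in size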). The settings on record: Tet-on RORgamma CHO cells, RORE-luciferase, 16 h; series mostly up to 92.4 µM. The gist of the method: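 Readout: ONE-Glo luciferase luminescence, 30 min at room temperature. System: Tet-on RORγ CHO, RORE-LUC. Sequence: compound 2 h, doxycycline 1 uM final, 16 h at 37 C.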
With `O=C1c2ccccc2C(=O)N1CCl`, the molecule was classed as inactive.

Regarding `CCCCOC(=O)c1ccccc1`, the molecule was called inactive.

As to `CCOc1cc([N+](=O)[O-])c(OCC)cc1N1CCOCC1`, the result was inactive.

As for `OC[C@H](Cc1cccc(O)c1)[C@H](CO)Cc1cccc(O)c1`, the molecule was classed as inactive.

In the case of `COC(=O)c1ccccc1C(=O)c1ccc(OCCN2CCCCC2)cc1`, the result was inactive.

For `CC(C)=O`, the molecule was classed as inactive.

As to `O=C(O)c1cc(Cl)cc([N+](=O)[O-])c1Cl`, the molecule was classed as inactive.

With `CC1=C(C(=O)O)N2C(=O)[C@@H](NC(=O)[C@H](N)c3ccc(O)cc3)[C@H]2SC1`, the outcome was inactive.

For `CCC(C)NC(N)=O` (centres undefined), the molecule was classed as inactive.

As for `N[C@@H](CCC(=O)N[C@@H](CS)C(=O)NCC(=O)O)C(=O)O`, the activity change, negative = inhibition is -1.88% [at 19 µM] (inactive).

For the molecule `CN(CCOc1ccc(NS(C)(=O)=O)cc1)CCc1ccc(NS(C)(=O)=O)cc1`, the outcome was inactive.

For `CC(=O)Nc1cccc(C)c1`, the molecule was classed as inactive.

Take `COC(=O)CCc1ccc(OCC(O)CNC(C)C)cc1` (centres undefined): the molecule was classed as inactive.

System in a further experiment: not listed separately
Put plainly: qHTS assay to identify small molecule agonists of the AP-1 signaling pathway - cell viability counter screen (AID 1159525; calls by dose curve; further: nearly all actives have a fitted effect of over 55% in size). Particulars: ME-180 (cervical carcinoma) AP-1-bla cells viability, ATP luminescence, 5 h; series mostly up to 76.8 µM. The gist of the method:
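Luminescent ATP readout (Cell Titer Glo, 30 min RT), normalised to DMSO and tetra n-octyl ammonium bromide controls. Cells were ME-180 AP-1-bla in 0.5% dialyzed FBS Opti-MEM, with a 5 h, 37 °C compound exposure.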
Regarding `CC(=O)CCCCn1c(=O)c2c(ncn2C)n(C)c1=O`, the molecule was classed as inactive.

For the molecule `Brc1ccc(-c2ccccc2)cc1`, the outcome was inactive.

For `O=C(CCNNC(=O)c1ccncc1)NCc1ccccc1`, the molecule was called inactive.

On to `COc1ccc(-c2cc(=O)c3c(O)cc(O[C@@H]4O[C@H](CO[C@@H]5O[C@@H](C)[C@H](O)[C@@H](O)[C@H]5O)[C@@H](O)[C@H](O)[C@H]4O)cc3o2)cc1O`, for which the molecule was classed as inactive.

For `Cc1cccc2nccnc12`, the molecule was classed as inactive.

For the molecule `O=C(OCC1(COC(=O)c2cccnc2)CCCC(COC(=O)c2cccnc2)(COC(=O)c2cccnc2)C1O)c1cccnc1`, the molecule was classed as inactive.

As for `C=C(C)C(=O)OCCN(CC)CC`, the outcome was inactive.

As to `COCCc1ccc(OCC2CO2)cc1` (centres undefined), the molecule was called inactive.

For `O=C(O)c1cc(Br)c(O)c(Br)c1`, the molecule was classed as inactive.

For `CCNC(=O)C1CC(C)CCC1C(C)C` (centres undefined), the result was inactive.

Regarding `C[C@H](CCC(=O)O)[C@H]1CC[C@H]2[C@@H]3C(=O)C[C@@H]4CC(=O)CC[C@]4(C)[C@H]3CC(=O)[C@]12C`, the result was inactive.

For the molecule `NC(CO)C(=O)NNCc1ccc(O)c(O)c1O` (centres undefined), the call was inactive.

As for `COC(=O)[C@@H]1[C@H]2C[C@H]3c4[nH]c5ccccc5c4CCN3C[C@@H]2CC[C@@H]1O`, the call was inactive.

In the case of `COc1nccnc1NS(=O)(=O)c1ccc(N)cc1`, the molecule was called inactive.

For `O=C(NCCN1CCOCC1)c1ccc(Cl)cc1`, the molecule was classed as inactive.

For the molecule `Cc1ccccc1OCC(O)CO` (centres undefined), the molecule was classed as inactive.

In the case of `COc1ccc2nc(SCc3ncc(C)c(OC)c3C)[nH]c2c1`, the result was inactive.

As to `CCCCCOC(=O)CCC`, the result was inactive.

For the molecule `CC(C)OC(=O)CCCCC(=O)OC(C)C`, the call was inactive.

Consider `O=C(CCN1CCN(CCO)CC1)N1c2ccccc2Sc2ccc(C(F)(F)F)cc21`, for which the outcome was inactive.

As to `CCOCCOCCOCC`, the outcome was inactive.

Consider `N[C@@H](CCC(=O)Nc1ccc([N+](=O)[O-])cc1)C(=O)O`, for which the molecule was classed as inactive.

For `Cc1ccc2ccc(Cl)cc2n1`, the molecule was classed as inactive.

For `NNc1nnc(NN)c2ccccc12`, the molecule was called inactive.
